Test results: PubChem BioAssay (NCATS)
Where “and” joins values, the source holds several entries; their conditions need not be identical. Identical values can stand only once. Results filed as inconclusive are left out. A number with no mark means an inactive call. Calls of active or inactive are those of the source. The call rests on the fitted dose curve; in most records, active means well fitted curve in the direction sought with a large enough effect; inconclusive means small, poorly fitted or top-dose-only effect, or another doubt; inactive means no such curve, though single readings can be large; an effect the other way counts as inactive or inconclusive. Where a SMILES comes first, the peptide text is derived from it. [ ]: non-standard residue; d: D form. Hyp = O=C(O)[CH]1C[CH](O)CN1; Phe(ol) = N[CH](CO)Cc1ccccc1; Iva = CC[C](C)(N)C(=O)O; Aib = CC(C)(N)C(=O)O

Legend:
[1] = Primary qHTS for inhibitors of nuclear receptor binding SET domain protein 2 (NSD2) in an isogenic RCH-ACV NSD2 p.E1099K mutant (9B) (AID 1645876)
[2] = Primary qHTS for inhibitors of nuclear receptor binding SET domain protein 2 (NSD2) in an RCH-ACV wild type WT cells (2C) (AID 1645877)
Further: nearly all actives have a fitted effect of over 70% in size.
On the % scale 0 is the no-effect control and ±100 the full control effect; potency means the concentration at half of the fitted maximal effect.

Row | Compound | activity change, negative = viability loss [1] | activity change, negative = cell killing [2] | Potency [1] | Potency [2]
1 | CCC(C)(NC(=O)C(CCC(N)=O)NC(=O)C1CC(O)CN1C(=O)C(C)(C)NC(=O)C(C)(C)NC(=O)C(CC(C)C)NC(=O)CNC(=O)C(NC(=O)C(C)(C)NC(=O)C(C)(C)NC(=O)C(C)(C)NC(=O)C(Cc1ccccc1)NC(C)=O)C(C)C)C(=O)N1CC(O)CC1C(=O)NC(C)(C)C(=O)NC(CO)Cc1ccccc1 (stereo not drawn) (Ac-F[Aib][Aib][Aib]VGL[Aib][Aib][Hyp]Q[Iva][Hyp][Aib][Phe(ol)]; configuration not given here) | -11.4% [at 9.23 µM] | -29.8% [at 9.23 µM] |  | 
2 | COC1CC(=O)C23C(=O)NC(Cc4c[nH]c5ccccc45)C2C(C)C2(C)OC2C3/C=C/CC(C)CC1O (stereo not drawn) |  |  | 3.17 µM (active) | 2.52 µM (active)
3 | CCc1cccc(CC)c1-n1c(C=C(C)C)c(C(=O)N2CCNCC2)cc(-c2nc(-c3ccc(C(F)(F)F)cc3)cs2)c1=O |  |  | 8.93 µM (active) | 10 µM (active)
4 | C=C(C)C(=O)O[C@H]1[C@H]2C(=C)C(=O)O[C@@H]2C[C@@H](C)[C@@H]2O[C@@H]2C(=O)[C@](C)(O)[C@@H]1OC(=O)C(=C)C |  |  | 1.78 µM (active) | 1.26 µM (active)
5 | C=C1C(=O)O[C@@H]2/C=C(\C)CC/C=C(\C)CC[C@@H]12 |  |  | 14.5 µM (active) | 7.28 µM (active)
6 | CC1(C)CC[C@]2(C(=O)O)[C@H](O)C[C@]3(C)C(=CCC4[C@@]5(C)CC[C@H](O[C@@H]6O[C@H](CO[C@@H]7OC[C@H](O)[C@H](O)[C@H]7O[C@@H]7OC[C@H](O)[C@H](O)[C@H]7O)[C@@H](O)[C@H](O)[C@H]6O)C(C)(C)C5CC[C@]43C)[C@@H]2C1 (stereo partly drawn) |  | -24.5% [at 9.23 µM] | 4.35 µM (active) | 
7 | C/C=C(\C)[C@@H]1C(C)=C[C@@H]2[C@H]([C@@H]1/C=C/C=C/C(=O)O)[C@@H](C)CC[C@@H]2O |  |  | 5.05 µM (active) | 4.01 µM (active)
8 | C=C1C(=O)O[C@@H]2[C@H]1CCC(C)=C(CCC(=O)O)[C@@]2(C)O |  |  | 20.5 µM (active) | 10.3 µM (active)
9 | C[C@@H]1CC[C@]2(C(=O)O)CC[C@]3(C)C(=CCC4[C@@]5(C)CC[C@H](O)[C@](C)(C(=O)O)C5CC[C@]43C)C2[C@]1(C)O (stereo partly drawn) |  |  | inactive | inactive
10 | C=CCNC1=C2C[C@@H](C)C[C@H](OC)[C@H](O)[C@@H](C)/C=C(\C)[C@H](OC(N)=O)[C@@H](OC)/C=C\C=C(/C)C(=O)NC(=CC1=O)C2=O |  |  | 3.32 µM (active) | 2.63 µM (active)
11 | O=C(NO)c1cnc(N2CCN(S(=O)(=O)c3ccc4ccccc4c3)CC2)nc1 |  |  | 0.252 µM (active) | 0.252 µM (active)
12 | CC(=O)OC1C(O)CC2(C)C(CCC3(C)C2CC=C2C4C5(CCC(CO[C@@H]6O[C@H](CO)[C@@H](O)[C@H](O)[C@H]6O)(OC5=O)C4(C)O)C(O)CC23C)C1(C)C (stereo partly drawn) |  |  | inactive | inactive
13 | CCN1CCN(Cc2ccc(NC(=O)c3ccc(C)c(Oc4ncnc5[nH]c(C)cc45)c3)cc2C(F)(F)F)CC1 |  |  | 2.05 µM (active) | 2.3 µM (active)
14 | O=C(c1c(F)ccc(NS(=O)(=O)N2CC[C@@H](F)C2)c1F)c1c[nH]c2ncc(-c3cnc(C4CC4)nc3)cc12 |  |  | 11.8 µM (active) | 11.6 µM (active)
15 | COc1cc(/C=C/C(=O)NCCn2c(C(F)(F)F)cc3ccccc32)cc(OC)c1OC |  |  | inactive | inactive
16 | COc1ccc(CCO[C@@H]2O[C@H](CO[C@H]3OC[C@](O)(CO)[C@H]3O)[C@@H](OC(=O)/C=C/c3ccc(O)c(O)c3)[C@H](O[C@@H]3O[C@@H](C)[C@H](O)[C@@H](O)[C@H]3O)[C@H]2O)cc1OC |  |  | 6.08 µM (active) | 4.83 µM (active)
17 | COc1cc(C(C)C)c(Oc2cnc(N)nc2N)cc1I |  |  | 16.3 µM (active) | 16.3 µM (active)
18 | O=C(NCc1nc2ccccc2c(=O)n1-c1ccc(F)cc1)Nc1ccc(Cl)c(C(F)(F)F)c1 |  |  | 25.8 µM (active) | 23 µM (active)
19 | C=C1C(=O)O[C@H]2C[C@@H](C)[C@@H]3CCC(=O)[C@@]3(C)C[C@H]12 |  |  | 3.65 µM (active) | 3.65 µM (active)
20 | C=C1C(=O)OC2CC(C)=C(C(C)CCCOC(C)=O)C(OC(=O)CC(C)CC)C12 (stereo not drawn) |  |  | 7.09 µM (active) | 7.09 µM (active)
21 | C=C[C@@]1(C)C=C2C(=O)C(O)=C3[C@](C)(C(=O)O)CC[C@@H]4C[C@]34[C@]2(O)C(=O)C1 |  |  | 10.1 µM (active) | 2.53 µM (active)
22 | C=C1C(=O)O[C@@H]2/C=C(\C)CC/C=C(/C=O)[C@H](OC)[C@@H](OC(=O)C(C)C)[C@@H]12 |  |  | 8.01 µM (active) | 3.19 µM (active)

Row | Compound | activity change, negative = viability loss [1] | activity change, negative = cell killing [2] | Potency [1] | Potency [2]
23 | C=C1C(=O)O[C@@H]2C[C@H](C)C3=CC(=O)[C@H](O)[C@@]3(C)C[C@H]12 |  |  | 25.8 µM (active) | 18.3 µM (active)
24 | Cn1sc(=O)n(Cc2ccccc2)c1=O |  |  | 7.28 µM (active) and 18.4 µM (active) | 2.58 µM (active) and 11.6 µM (active)
25 | C=C(C)C1CC(O)C(C)C12CC(O)C1(C)OC1C2O (stereo not drawn) |  |  | 4.59 µM (active) | 3.25 µM (active)
26 | CC(C)C[C@@H]1NC(=O)[C@@H](Cc2ccccc2)NC(=O)C(CCCCCC(=O)C2CO2)NC(=O)[C@@H]2CCCCN2C1=O (stereo partly drawn) |  |  | 0.0709 µM (active) | 0.0252 µM (active)
27 | CC(=O)O[C@H]1CC(C)(C)CC2[C@]13CO[C@@]21CCC2[C@@]4(C)CC[C@H](O[C@@H]5OC[C@H](O[C@@H]6O[C@H](CO)[C@@H](O)[C@H](O)[C@H]6O[C@@H]6OC[C@@H](O[C@@H]7O[C@H](CO)[C@@H](O)[C@H](O)[C@H]7O)[C@H](O)[C@H]6O)[C@H](O)[C@H]5O[C@@H]5O[C@H](CO)[C@@H](O)[C@H](O)[C@H]5O)[C@@](C)(CO)C4CC[C@@]2(C)[C@]1(C)C[C@H]3O (stereo partly drawn) |  |  | 1.09 µM (active) | 2.18 µM (active)
28 | CC(=O)O[C@H]1CC(C)(C)CC2[C@]13CO[C@@]21CCC2[C@@]4(C)CC[C@H](O[C@@H]5OC[C@H](O[C@@H]6O[C@H](CO)[C@@H](O)[C@H](O)[C@H]6O[C@@H]6OC[C@@H](O)[C@H](O)[C@H]6O)[C@H](O)[C@H]5O[C@@H]5O[C@H](CO)[C@@H](O)[C@H](O)[C@H]5O)[C@@](C)(CO)C4CC[C@@]2(C)[C@]1(C)C[C@H]3O (stereo partly drawn) |  |  | 2.45 µM (active) | 3.88 µM (active)
29 | CN[C@@H]1[C@H](O[C@H]2[C@H](O[C@@H]3[C@@H](O)[C@H](O)[C@@H](N=C(N)N)[C@H](O)[C@H]3N=C(N)N)O[C@@H](C)[C@]2(O)CO)O[C@@H](CO)[C@H](O)[C@H]1O |  |  | inactive | inactive
30 | C[C@H](Oc1cc(-n2cnc3ccc(CN4CCN(C)CC4)cc32)sc1C(N)=O)c1ccccc1C(F)(F)F |  |  | 1.15 µM (active) | 1.29 µM (active)
31 | COc1cc(CCC2=NN=C(NC(=O)c3ccc(N4C[C@@H](C)N[C@@H](C)C4)cc3)C2)cc(OC)c1 |  |  | 5.78 µM (active) | 5.78 µM (active)
32 | COC(=O)Nc1cc(Nc2cc(NC3CC3)c3ncc(C#N)n3n2)c(Cl)c(N2CCN(C)CC2)c1 |  |  | 0.742 µM (active) | 0.372 µM (active)
33 | Cc1nc2ccc(CN(C)c3ccc(C(=O)NC(CCC(=O)O)C(=O)O)s3)cc2c(=O)[nH]1 (stereo not drawn) |  |  | 0.0092 µM (active) | 0.0092 µM (active)
34 | C=C1C(=O)OC2/C=C(\CO)CC/C=C(\C=O)C(O)C(OC(=O)C(C)CC)C12 (stereo not drawn) |  |  | 5.67 µM (active) | 2.01 µM (active)
35 | Nc1nc2c(ncn2C2OC3COP(=O)(O)OC3C2O)c(=O)[nH]1 (stereo not drawn) |  |  | inactive | inactive
36 | N#Cc1ccnc(Nc2cc(C3CCN(C4COC4)CC3)cc(N3CCC(F)(F)C3)n2)c1 |  |  | 2.91 µM (active) and 934 nM (active) | 2.59 µM (active) and 525 nM (active)
37 | Nc1nc(Cl)nc2c1ncn2C1OC(CO)C(O)C1F (stereo not drawn) |  |  | 0.0092 µM (active) | 0.0082 µM (active)
38 | N#Cc1ccc(O[C@@H]2c3ccccc3C[C@H]2N2CCC[C@@H](N)C2)c(Cl)c1 |  |  | 20.5 µM (active) | 18.3 µM (active)
39 | CC(=O)C=C=C1C(C)(C)CC(O)CC1(C)O[C@@H]1O[C@H](CO[C@H]2OC[C@](O)(CO)[C@H]2O)[C@@H](O)[C@H](O)[C@H]1O (stereo partly drawn) |  |  | inactive | inactive
40 | CCC(C)C(=O)O[C@H]1[C@@H](OC(=O)c2ccoc2)C[C@](C)(O)[C@]23OC(C)(C)[C@H](C[C@H](OC(=O)c4ccoc4)[C@]12COC(C)=O)[C@H]3OC(C)=O (stereo partly drawn) |  |  | inactive | inactive
41 | C=C1C(=O)O[C@@H]2C3C(=C(C)[C@@H](O)[C@@H](OC(=O)/C(=C/C)COC(C)=O)[C@@H]12)C(=O)[C@H]1O[C@@]31C (stereo partly drawn) |  |  | 2.82 µM (active) | 1.59 µM (active)
42 | C=CC(=O)N1CCCN(c2cc(NCCC(=O)O)nc(-c3ccccn3)n2)CC1 |  |  | inactive | inactive
43 | C/C=C(/C)C(=O)O[C@H]1[C@H](OC(=O)/C(C)=C\C)[C@@]23C(CC1(C)C)[C@]1(CCC4[C@@]5(C)CC[C@H](O[C@@H]6O[C@H](C(=O)O)[C@@H](O)[C@H](O[C@@H]7O[C@H](CO)[C@H](O)[C@H](O)[C@H]7O[C@@H]7O[C@@H](C)[C@H](O)[C@@H](O)[C@H]7O[C@@H]7OC[C@@H](O)[C@H](O)[C@H]7O)[C@H]6O[C@@H]6O[C@H](CO)[C@H](O)[C@H](O)[C@H]6O)C(C)(C)C5CC[C@@]4(C)[C@]1(C)C[C@H]2O)O[C@H]3O (stereo partly drawn) |  |  | 1.22 µM (active) | 2.18 µM (active)
44 | COc1cc(S(C)(=O)=O)ccc1Nc1nc2ccc(-c3ccc(NC(=O)[C@H](C)c4ccc(F)cc4)cc3)cn2n1 |  |  | 0.742 µM (active) | 0.417 µM (active)
